The full list was thinned out, with hits kept by preference.
TbREL1 primary: TbREL1 RNA ligase inhibitors, primary screen, biochemical, FRET fluorescence. RNA-editing ligase 1, mitochondrial (Trypanosoma brucei brucei), P86926. TbREL1 RNA ligation. inhibition, % at 9.66 µM. hit rate 0.49% among 89,000;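 active = inhibition above the mean inhibition across all screened compounds plus 3 SD, cut at about 11% in these data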;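 also: 0% = plate median of test wells and 100% = NSC42067 control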
Target sequence (P86926 whole entry, looked up): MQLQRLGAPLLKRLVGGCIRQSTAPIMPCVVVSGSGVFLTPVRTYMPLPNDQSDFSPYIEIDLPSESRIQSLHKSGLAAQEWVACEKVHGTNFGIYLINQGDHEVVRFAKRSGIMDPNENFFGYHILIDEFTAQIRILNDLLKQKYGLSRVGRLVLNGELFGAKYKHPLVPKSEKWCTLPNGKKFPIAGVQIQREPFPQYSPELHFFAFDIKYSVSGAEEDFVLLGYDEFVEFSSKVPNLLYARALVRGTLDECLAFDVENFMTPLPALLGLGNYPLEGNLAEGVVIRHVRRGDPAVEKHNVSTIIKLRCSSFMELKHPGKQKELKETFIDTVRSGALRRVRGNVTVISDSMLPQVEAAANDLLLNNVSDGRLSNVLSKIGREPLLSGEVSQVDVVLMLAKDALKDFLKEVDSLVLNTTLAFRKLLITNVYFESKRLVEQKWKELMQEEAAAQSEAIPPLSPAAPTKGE
TbREL1 confirm: TbREL1 RNA ligase inhibitors, confirmation, biochemical, FRET fluorescence, triplicate; shares compounds with TbREL1 primary; AID 1117282, 2014; inhibition, % at 9.66 µM; hit rate 37% among 390; TbREL1 RNA ligation;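 active = mean inhibition across replicates above a set limit taken from the earlier primary screen, cut at about 11% in these data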;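 also: 0% = REL1 with substrate and DMSO and 100% = REL1 plus control inhibitor NSC42067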
The depositor's hits bear a star.

SMILES	TbREL1 primary	others
CC1(C(=O)NCc2ccc(F)c(F)c2)Cc2c(-c3cccc(C(N)=O)c3)ccnc2O1 (stereo not given)	-6
COCCCNCCCCOc1c(Cl)cc(C)cc1Br	12*	TbREL1 confirm=8
CC(C)(C)CCNc1nc(-c2ccccn2)nnc1-c1ccccc1	-2
C[C@@H]1CCN(C2CC2)S(=O)(=O)c2c(cccc2N2CC[C@@H](N(C)C)C2)O1	0
CCOC(=O)C1CCN(C(=O)C(C)(C)NC(=O)Nc2ccc(Cl)cc2Cl)CC1	3
Cc1ccc2nc(N(CCCN(C)C)C(=O)c3ccc4c(c3)CCCC4)sc2c1	2
Cn1cccc1CC(=O)NN=Cc1cccc(F)c1	1
Cc1ccc(C)c(NC(=O)CN(C)C(=O)c2ccc3c(=O)n4c(nc3c2)CCC4)c1	0
CN(Cc1ccc(F)cc1)C(=O)CN1C(=O)C2(OCCCO2)c2ccccc21	-4
CCOc1ccc(S(=O)(=O)N(C)c2ccc(OCC(=O)Nc3ccc4[nH]c(=O)[nH]c4c3)cc2)cc1	11*	TbREL1 confirm=3
O=C(NN=Cc1ccc(-c2ccccc2)cc1)c1cc(-c2ccc(Cl)cc2)n[nH]1	-1
Cc1cccc(Cn2cc(COC(=O)Nc3ccc(F)cc3)nn2)c1	15*	TbREL1 confirm=0
O=C(CSc1nc2ccccc2n1Cc1ccccc1Cl)NN=C/C(Br)=C/c1ccccc1	0
CN1C2=NC(c3ccccc3)CC(=O)N2/C(=C\c2ccccc2)C1c1ccccc1C(F)(F)F (stereo not given)	2
CCCCNCCCOc1cc(Cl)ccc1Cl	-1
O=C(NC1CCCC1)N1CCC(c2nc3ccc(Cl)cc3[nH]2)CC1	0
CCN=C1NC(c2ccccc2C(F)(F)F)C(C(=O)OC)=C(C)N1C (stereo not given)	-3
CCC(=O)NC(c1cccs1)c1ccc2cccnc2c1O (stereo not given)	0
COC(=O)C1=C(C)N(Cc2ccccc2C(F)(F)F)C(=NCc2ccc3c(c2)OCO3)NC1c1ccc(Cl)cc1 (stereo not given)	11
Oc1ccc(Nc2ccccc2F)c2cccnc12	17*	TbREL1 confirm=-9
C=CCN1C(=O)[C@H](CC(=O)N2CCN(C(=O)c3ccco3)CC2)[C@@]2(C(=O)OCC)CCCC=C12	-2
CN(C(=O)C1CCN(c2cncnc2)CC1)C1CCCCC1	-3
COc1ccc(C(=O)O)cc1S(=O)(=O)N(C)CCc1ccccn1	-1
Cc1cnc(NC(=O)c2ccco2)s1	6
O=C(O)c1cnn2c(C(F)(F)F)cc(-c3ccco3)nc12	6
SMILES	TbREL1 primary	others
CCN1C(=NCC(C)C)N[C@@H](c2cccc(C(F)(F)F)c2)C(C(=O)OC)=C1C	11
CC1CCC(C(C)C)C(OC(=O)Cn2c(-c3ccc(Br)cc3)[n+](C)c3ccccc32)C1 (stereo not given)	9
CCCNC(=O)c1ccc2nc(-c3ccccc3)c(-c3ccccc3)nc2c1	-1
COc1cccc(NC(=O)C2CCCN2C(=O)NCc2ccccc2)c1 (stereo not given)	1
Cc1ccc(NC(=O)C2CCN(S(=O)(=O)c3ccc4[nH]c(=O)oc4c3)CC2)cc1F	-1
COC(=O)[C@@]1(OC(C)=O)CC(OC(C)=O)[C@H](OC(C)=O)[C@H](OC(C)=O)C1Br (stereo not given in full)	3
CC(C)(C)c1ccc(-c2nnc(SCC(=O)Nc3ccc4cn[nH]c4c3)n2-c2ccc(Cl)cc2)cc1	4
COc1cccc(C(=O)NCCS(=O)(=O)NCc2ccc(Cl)cc2)c1	-1
N#C/C(=C/c1ccccc1)C(=O)NCc1ccccc1	2
CCCOc1ccc(N)cc1N	12*	TbREL1 confirm=6
O=C(NN=Cc1ccccc1C(F)(F)F)c1cc(-c2ccc(Cl)cc2)n[nH]1	2
CCCOc1ccc(F)cc1-c1cc(C(=O)NC(C)C)[nH]n1	3
CCOc1ccc(NC(=O)CSC2=NN3CCCC(=O)N=C3S2)cc1	-3
CC(C)(C)OC(=O)C1[C@H](O)C=CC[C@H]1S(=O)c1ccccc1 (stereo not given in full)	3
O=C(CCN1C(=O)/C(=C\c2ccccc2)SC1=S)Nc1ccc(C(=O)O)cc1	1
O=C(NCc1cc(C(F)(F)F)ccc1Cl)c1cccc2c1C(=O)c1ccc(N3CCCCC3)cc1S2(=O)=O	41*	TbREL1 confirm=4
O=C(Cc1ccccc1Cl)NCCN1C(=O)C2C3C=CC(C3)C2C1=O (stereo not given)	3
NC(=O)C1CCN(c2nc(-c3ccc(OCc4ccccc4)cc3)cs2)CC1	1
CCOC(=O)c1cccc(NC(=O)CN(C)S(=O)(=O)c2cc(OC)ccc2OC)c1	-1
O=C1CCC[C@H]2Cc3nc4cc5c(cc4cc3C[C@]23CCCN13)OCO5	-4
Cc1ccc(NC(=O)OC2CC3CC2[C@H]2CCCCN2C3)cc1 (stereo not given in full)	0
CC1(C)CC(=O)N(CC(=O)N2CCN(c3cccc(C(F)(F)F)c3)CC2)c2ccccc2S1(=O)=O	-7
CCC[C@H]1[C@@H](OC(=O)NCc2ccc(Cl)c(Cl)c2)CC[C@@]23CCCN2C(=O)CCC[C@@H]13	13*	TbREL1 confirm=0
CC(C)(C)CSc1nnc(-c2cccnc2)n1Cc1ccccc1	-3
c1ccc(-c2csc(=Nc3cccnc3)n2CC2CCCO2)cc1 (stereo not given)	0
SMILES	TbREL1 primary	others
O=C(CSc1nnc(-c2cccnc2)n1-c1ccc(Cl)cc1)c1ccc(F)cc1	-4
CC(=NNC(=O)CSc1nnc(-c2ccc(C(C)(C)C)cc2)n1-c1ccccc1)c1cccc2ccccc12	-2
CN(CCC#N)C(=O)COC(=O)c1ccc2[nH]c3c(c2c1)CCCC3	1
CCN=C1NC(c2ccccc2C(F)(F)F)C(C(=O)OC)=C(C)N1Cc1ccc(C(F)(F)F)cc1 (stereo not given)	12*	TbREL1 confirm=17*
COC(=O)c1ccc(S(=O)(=O)N2CCC(NC(=O)Cc3ccccc3)CC2)cc1	3
Cc1ccc2nsnc2c1NC(=O)CCl	11*	TbREL1 confirm=4
Cc1ccc(OCc2nnc(SCC(=O)Nc3ccc(S(N)(=O)=O)cc3)n2-c2ccc(Cl)cc2)cc1	-5
Cc1ccc(C(C)C)c(OCCNCCc2ccccc2)c1	13*	TbREL1 confirm=15*
COc1ccccc1-c1c(C)nn2c(N3CCC(C(N)=O)CC3)cc(C)nc12	4
COc1ccc(CC(N)c2csc(NC(=O)Nc3cccc(C(F)(F)F)c3)n2)cc1 (stereo not given)	5
COc1ccc(OC)c(S(=O)(=O)N2CCCCC2C(=O)N2CCN(c3ccccc3F)CC2)c1 (stereo not given)	-1
CCn1c2ccccc2c2cc(NC(=O)COC(=O)c3cccc(F)c3)ccc21	-3
CN(C(=O)c1ccccc1C(=O)OCC(=O)c1ccc(F)c(F)c1)C1CCCCC1	12*	TbREL1 confirm=2
CCCC1CCC2(CC1)CCC2OC(=O)Nc1cccc(C(F)(F)F)c1 (stereo not given)	12*	TbREL1 confirm=8
O=C(NCC(c1ccccc1)c1ccccc1)[C@H](Cc1ccccc1)NC1(C(=O)NC2CCCCC2)CCCCCC1	12*	TbREL1 confirm=0
COC(=O)c1ccc(NC(=O)COc2ccc(N(C)S(=O)(=O)c3ccc(C)cc3)cc2)cc1	0
CC(C)CCOC(=O)C1C2C=CC3(CN(Cc4cccs4)C(=O)C13)O2 (stereo not given)	-6
COc1cc2c(cc1OC)C(c1ccc(Cl)cc1)=NCC2	2
Nc1[nH]c(C(=O)c2ccccc2)c(-c2cccc3ccccc23)c1C(=O)c1c(-c2ccccc2)[nH]c2ccccc12	-1
C=CCNCCOCCOc1ccc(Cl)cc1C(C)(C)C	16*	TbREL1 confirm=19*

High-throughput results (PubChem BioAssay)
